Rows were chosen to be rich in hits. Some 12% of all compounds tested hit in one or more screens of this group.
FMDV inh: antivirals against foot and mouth disease virus; 410,000 tested, 1.2% active; Potency, µM (titrated, usually from 57.9 µM), most hits filed as inhibitors; FMDV antiviral cell-based qHTS; calls by dose curve; tested in HEK293T cells; also: read-out not given here; nearly all actives have a fitted effect of over 45% in size
CHX counter-1: affects cycloheximide protein synthesis inhibition readout, counter-screen. cell reporter, cycloheximide protein synthesis inhibition counterscreen. max response, %. 300,000 tested, 12% active. AID 2314; in the data active = max response mostly above about 13%, no sharp cut-off; inactive = mostly below about 14%; also: read at 38.3 µM for the half of the compounds with a filed dose
Sm TGR inh: blocks Schistosoma mansoni thioredoxin glutathione reductase; Q962Y6; purified TGR, DTNB reduction, TNB absorbance 405 nm; Potency, µM (titrated, usually from 114 µM), actives largely listed as inhibitors; 360,000 tested, 3% active; active = well fitted inhibition curve with a large enough effect; inconclusive = small, poorly fitted or top-dose-only effect; inactive = no such curve, though single readings can be large or run the other way; also: nearly all actives have a fitted effect of over 60% in size
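First, TGR (20 nM dispensed) and NADPH were mixed with compound. Second, a 15 min room-temperature incubation followed. Third, further NADPH and then DTNB were added to start the reaction. Finally, TNB absorbance was monitored kinetically.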
Shiga inhibitor: blocks Shiga toxin action in Vero cells. 290,000 tested, 9.2% active. Vero cells, Shiga toxin protein synthesis inhibition reporter. AID 2315. inhibition, % at 38.7 µM; in the data active = inhibition mostly above about 28%, no sharp cut-off; inactive = mostly below about 43%
CHX counter-2: affects protein synthesis reporter in cycloheximide counter-screen; Cycloheximide counterscreen, protein synthesis reporter, Shiga toxin assay; Potency, µM (titrated, usually from 38.3 µM), most hits filed as activators; shares compounds with Shiga inhibitor; 510 tested, 3% active; calls by dose curve
Each line names hits and unclear results; the compound was inactive in the other large screens (follow-up assays come after a bar, where shown); ! = not confirmed by another sample.

CCOC(=O)C1=C(C)NC(=O)NC1c1ccc(OCC(=O)Nc2ccccc2)c(OC)c1 (centres undefined)	Shiga inhibitor 39 | CHX counter-2 inactive
CC1(C)Cc2c(cnn2-c2ccccc2)C(NC(=O)CCN2CCCCO2)C1 (centres undefined)	Shiga inhibitor 26 | CHX counter-2 inactive
COC(=O)C(NC(=O)c1ccccc1)c1ccccc1 (centres undefined)	none
COc1ccc(NC(=O)CSc2nccn2-c2cccc(OC)c2)cc1	Shiga inhibitor 40 | CHX counter-2 inactive
CC(C)(C)C(=O)Cn1ncc(N2CCOCC2)c(Br)c1=O	Shiga inhibitor 26 | CHX counter-2 inactive
Nc1ccc2oc(=O)ccc2c1I	none (no result: FMDV inh, Sm TGR inh)
Cc1ncc2c(c1CNC(=O)c1cncs1)CCN(C(=O)c1csc(-c3cccs3)n1)C2	none (no result: CHX counter-1, Sm TGR inh, Shiga inhibitor)
O=C(c1ccc(N2CCOCC2)nc1)N1CCOCC1	Shiga inhibitor 58 (no result: FMDV inh) | CHX counter-2 inactive
O=c1cc(-c2cccc(F)c2)[nH]c2ccc(Cl)cc12	Shiga inhibitor active (no result: FMDV inh, Sm TGR inh) | CHX counter-2 inactive
COc1ccccc1CCNC(=O)Cc1c(C)c2c(cc(C)c3c(C)coc32)oc1=O	none (no result: CHX counter-1, Shiga inhibitor)
COc1ccc(CNC(=O)CCC2N=C3c4ccccc4N=C(SCc4cccc(F)c4)N3C2=O)cc1 (centres undefined)	none (no result: CHX counter-1, Shiga inhibitor)
O=C(Sc1cccc2cccnc12)c1ccccc1Br	Shiga inhibitor 41 (no result: FMDV inh) | CHX counter-2 inactive
Cc1ccc(O)c(Nc2nc3ccccc3c3nncn23)c1	none (no result: CHX counter-1, Shiga inhibitor)
O=C/C=C/c1ccccc1	Shiga inhibitor 64 (no result: Sm TGR inh) | CHX counter-2 inconclusive
CC1=C(C)C(OCCBr)N(c2cc(O)c(Cl)cc2F)C1=O (centres undefined)	Sm TGR inh 28µM, Shiga inhibitor 43 | CHX counter-2 inactive
COc1ccccc1NC(=O)CSc1nnc(CC(=O)Nc2ccccc2F)n1C	Shiga inhibitor 56 | CHX counter-2 inactive
COc1ccccc1C(=O)NNC(=O)c1ccc2ccccc2c1	none (no result: Shiga inhibitor) | CHX counter-2 inactive
COc1ccc2[nH]c(-c3ccccc3)cc(=O)c2c1	Shiga inhibitor active (no result: FMDV inh, Sm TGR inh) | CHX counter-2 inconclusive
N#Cc1nc(-c2cccc3ccccc23)oc1NCCN1CCCCC1	none
COc1ccc(N2CCN(c3oc(COc4ccccc4Cl)nc3C#N)CC2)cc1	Shiga inhibitor 35 | CHX counter-2 inconclusive
CC1CN(C(=O)CCC(=O)NCc2ccc(F)cc2)c2cc(Cl)ccc2O1 (centres undefined)	FMDV inh inconclusive (no result: CHX counter-1, Shiga inhibitor)
COc1ccc(C(=O)OCC(=O)N(C)C2CCS(=O)(=O)C2)cc1S(=O)(=O)N(C)Cc1ccccc1 (centres undefined)	none (no result: CHX counter-1, Shiga inhibitor)
CC1=C/C(=N\NC(=O)c2cccs2)CC(C)(C)C1	none
CCNc1ncc2nc(-c3ccccc3)c(=O)n(C)c2n1	none (no result: CHX counter-1, Sm TGR inh, Shiga inhibitor)
O=C(OCc1nc2ccccc2s1)c1cccc(N2C(=O)CCC2=O)c1	Shiga inhibitor 58 | CHX counter-2 inactive
CN(C)c1ccc(C(=O)NCc2ccc3c(c2)CCO3)cc1	Shiga inhibitor 55 | CHX counter-2 inactive
COc1ccccc1CNC(=O)C(=O)NCC(c1ccc2c(c1)OCO2)N1CCOCC1 (centres undefined)	none (no result: CHX counter-1, Shiga inhibitor)
Cn1c(CN2CCCCC2)nc2cc(NC(=O)c3ccc(Cl)cc3)ccc21	FMDV inh 18µM!, Shiga inhibitor 27 | CHX counter-2 inactive
Cc1cccc(C)c1NC(=O)c1nc(SC(C)C)ncc1Cl	none (no result: CHX counter-1, Shiga inhibitor)
Cn1nc(C(F)(F)F)c(C(=O)Nc2ccc(Cl)cc2)c1Cl	none
CCSc1nnc(NC(=O)[C@@H](NC(=O)c2ccc(C(C)(C)C)cc2)C(C)C)s1	Shiga inhibitor 34 | CHX counter-2 inactive
CCN1C(=O)c2ccccc2S(=O)c2ccc(C(=O)N3CCN(c4ccccc4OC)CC3)cc21 (centres undefined)	none (no result: CHX counter-1, Shiga inhibitor)
CC(=O)Nc1ccc(NS(=O)(=O)c2c(C(=O)N3CCCCCC3)c(C)n(C)c2C)cc1	none (no result: CHX counter-1, Shiga inhibitor)
Cc1ccc2[nH]c(-c3ccccc3)c(CN3CCCC3)c(=O)c2c1	none
COc1ccc2[nH]cc(/C=N/NS(=O)(=O)c3ccc(C)cc3)c2c1	none
COc1cc(C2C(S(=O)(=O)c3ccccc3)CON2C)ccc1OCc1ccc(F)cc1 (centres undefined)	Shiga inhibitor 43 | CHX counter-2 inactive
COc1nc2ccccc2c(=O)n1-c1ccc(C)cc1	Shiga inhibitor 19 | CHX counter-2 inactive
Cc1ccc(OCC(=O)Nc2nnn(C)n2)c(C)c1	Shiga inhibitor 83 | CHX counter-2 inconclusive
O=C(NN(c1ccccc1)c1ccccc1)c1ccc([N+](=O)[O-])o1	Sm TGR inh inconclusive
COc1ccc(N2CCN(Cc3nc4c(c(=O)[nH]c(=O)n4C)n3CC(C)=O)CC2)cc1	Shiga inhibitor 30 | CHX counter-2 inactive
O=c1c(-c2ccc(O)cc2)coc2cc(O[C@@H]3O[C@H](CO)[C@H](O)[C@H](O)[C@H]3O)ccc12	Shiga inhibitor 49 (no result: FMDV inh, Sm TGR inh) | CHX counter-2 inactive
O=C(O)c1cc(S(=O)(=O)Nc2ccc(OCc3ccccc3)cc2)ccc1Br	Shiga inhibitor 40 | CHX counter-2 inconclusive
NS(=O)(=O)c1cc(C(=O)NCC2CCCCC2)ccc1Cl	Shiga inhibitor 56 | CHX counter-2 inactive
Cc1ccc(CS(=O)(=O)c2ccccc2-c2nnc(-c3ccc(Cl)cc3)o2)cc1	none
CCOc1cccc2sc(N3CCN(C(=O)c4ccc5c(c4)CCCC5)CC3)nc12	FMDV inh inconclusive (no result: CHX counter-1, Shiga inhibitor)

Compound activity as filed in PubChem BioAssay.
